# Source: ChEMBL document CHEMBL2218924, “A broad activity screen in support of a chemogenomic map for kinase signalling research and drug discovery” (Biochem J, 2013)
# Tests used:
# [1] = target: T1, Serine/threonine-protein kinase 3 (Homo sapiens) (UniProt Q13188); details: at 1 µM
# T1 sequence (whole entry): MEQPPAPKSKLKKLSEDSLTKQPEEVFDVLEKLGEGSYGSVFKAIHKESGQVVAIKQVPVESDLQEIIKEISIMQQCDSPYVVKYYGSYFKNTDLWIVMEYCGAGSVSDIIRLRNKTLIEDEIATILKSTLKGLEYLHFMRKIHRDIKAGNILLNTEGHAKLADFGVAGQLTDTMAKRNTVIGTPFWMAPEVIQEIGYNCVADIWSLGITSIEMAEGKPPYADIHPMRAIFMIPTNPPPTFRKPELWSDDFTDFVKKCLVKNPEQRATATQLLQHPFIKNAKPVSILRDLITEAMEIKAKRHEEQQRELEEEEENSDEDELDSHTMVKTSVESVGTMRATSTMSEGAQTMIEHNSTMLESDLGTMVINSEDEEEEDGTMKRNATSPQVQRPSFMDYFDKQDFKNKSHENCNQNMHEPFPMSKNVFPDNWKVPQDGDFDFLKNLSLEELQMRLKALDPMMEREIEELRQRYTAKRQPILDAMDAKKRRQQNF
# [2] = target: Serine/threonine-protein kinase 24 (Homo sapiens) (UniProt Q9Y6E0); details: at 1 µM
# Chain of Serine/threonine-protein kinase 24 (Homo sapiens) (Q9Y6E0 whole entry, looked up): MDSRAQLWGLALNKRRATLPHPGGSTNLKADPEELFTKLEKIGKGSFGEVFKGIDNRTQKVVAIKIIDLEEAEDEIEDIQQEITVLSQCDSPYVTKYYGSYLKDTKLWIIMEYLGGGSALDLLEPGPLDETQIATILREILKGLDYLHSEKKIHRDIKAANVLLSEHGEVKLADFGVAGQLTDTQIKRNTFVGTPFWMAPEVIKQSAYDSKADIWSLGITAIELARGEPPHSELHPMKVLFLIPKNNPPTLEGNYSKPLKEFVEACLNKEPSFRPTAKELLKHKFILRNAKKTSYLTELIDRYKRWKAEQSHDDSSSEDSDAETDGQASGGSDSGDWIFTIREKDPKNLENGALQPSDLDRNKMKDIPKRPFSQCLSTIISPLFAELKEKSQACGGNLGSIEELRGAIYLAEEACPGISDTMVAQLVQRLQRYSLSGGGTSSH
# [3] = target: Serine/threonine-protein kinase 24 (Homo sapiens) (UniProt Q9Y6E0); details: at 10 µM
# [4] = target: Hepatocyte growth factor receptor (Homo sapiens) (UniProt P08581); details: at 1 µM
# Chain of Hepatocyte growth factor receptor (Homo sapiens) (P08581 whole entry): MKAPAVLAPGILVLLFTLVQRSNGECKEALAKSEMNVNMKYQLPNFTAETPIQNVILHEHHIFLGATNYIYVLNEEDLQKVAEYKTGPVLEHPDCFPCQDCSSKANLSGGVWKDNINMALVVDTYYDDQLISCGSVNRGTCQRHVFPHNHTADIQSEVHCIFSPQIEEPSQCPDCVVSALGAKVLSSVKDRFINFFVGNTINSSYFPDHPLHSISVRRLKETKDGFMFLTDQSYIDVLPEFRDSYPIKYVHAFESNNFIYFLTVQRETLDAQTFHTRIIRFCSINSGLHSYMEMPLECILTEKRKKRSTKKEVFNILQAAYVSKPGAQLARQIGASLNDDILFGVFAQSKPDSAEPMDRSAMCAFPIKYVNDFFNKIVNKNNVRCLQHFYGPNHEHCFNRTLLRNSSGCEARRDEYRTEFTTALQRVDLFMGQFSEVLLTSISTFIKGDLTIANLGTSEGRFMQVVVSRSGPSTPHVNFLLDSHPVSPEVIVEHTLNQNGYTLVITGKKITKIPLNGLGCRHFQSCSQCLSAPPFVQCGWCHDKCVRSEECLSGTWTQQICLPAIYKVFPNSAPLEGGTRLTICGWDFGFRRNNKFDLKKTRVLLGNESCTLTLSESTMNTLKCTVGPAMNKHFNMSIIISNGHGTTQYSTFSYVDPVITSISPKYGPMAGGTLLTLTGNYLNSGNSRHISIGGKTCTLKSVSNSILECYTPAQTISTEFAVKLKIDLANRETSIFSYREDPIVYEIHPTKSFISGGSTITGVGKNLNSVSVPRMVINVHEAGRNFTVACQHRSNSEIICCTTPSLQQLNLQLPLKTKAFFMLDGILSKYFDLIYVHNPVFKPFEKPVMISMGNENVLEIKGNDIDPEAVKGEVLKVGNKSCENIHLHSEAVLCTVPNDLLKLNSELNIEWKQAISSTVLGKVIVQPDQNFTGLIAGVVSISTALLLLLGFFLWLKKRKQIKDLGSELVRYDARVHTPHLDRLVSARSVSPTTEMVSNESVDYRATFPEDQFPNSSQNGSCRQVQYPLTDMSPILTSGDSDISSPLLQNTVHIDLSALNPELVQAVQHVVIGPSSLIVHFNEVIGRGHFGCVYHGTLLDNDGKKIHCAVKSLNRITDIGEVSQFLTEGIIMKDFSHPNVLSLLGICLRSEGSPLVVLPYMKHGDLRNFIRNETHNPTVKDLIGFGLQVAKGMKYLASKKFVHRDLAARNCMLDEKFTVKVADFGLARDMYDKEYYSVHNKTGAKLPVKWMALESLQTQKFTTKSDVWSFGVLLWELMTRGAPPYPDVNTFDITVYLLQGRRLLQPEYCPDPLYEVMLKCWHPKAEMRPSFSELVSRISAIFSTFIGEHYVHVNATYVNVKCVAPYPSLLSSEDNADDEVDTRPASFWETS
# [5] = target: Hepatocyte growth factor receptor (Homo sapiens) (UniProt P08581); details: at 10 µM
# [6] = target: T2, Serine/threonine-protein kinase Nek11 (Homo sapiens) (UniProt Q8NG66); details: at 1 µM
# T2 sequence (whole entry): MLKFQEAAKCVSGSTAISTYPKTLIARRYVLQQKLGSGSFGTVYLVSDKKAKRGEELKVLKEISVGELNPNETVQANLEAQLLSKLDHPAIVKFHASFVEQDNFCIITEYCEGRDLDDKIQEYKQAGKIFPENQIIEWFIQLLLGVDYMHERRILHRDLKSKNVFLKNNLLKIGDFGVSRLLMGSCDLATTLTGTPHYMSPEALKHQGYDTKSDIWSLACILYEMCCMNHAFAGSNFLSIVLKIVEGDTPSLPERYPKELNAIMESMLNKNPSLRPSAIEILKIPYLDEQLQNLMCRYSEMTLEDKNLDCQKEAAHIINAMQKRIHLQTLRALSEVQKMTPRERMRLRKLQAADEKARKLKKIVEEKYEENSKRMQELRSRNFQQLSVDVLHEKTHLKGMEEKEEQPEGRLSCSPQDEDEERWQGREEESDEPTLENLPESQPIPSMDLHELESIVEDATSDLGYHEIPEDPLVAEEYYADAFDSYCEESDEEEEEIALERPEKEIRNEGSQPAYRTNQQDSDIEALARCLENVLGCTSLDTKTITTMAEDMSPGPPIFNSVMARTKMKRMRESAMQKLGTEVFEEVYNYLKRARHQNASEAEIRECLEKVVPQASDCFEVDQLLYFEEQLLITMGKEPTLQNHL
# [7] = target: T2, Serine/threonine-protein kinase Nek11 (Homo sapiens); details: at 10 µM
# [8] = target: T3, Tyrosine-protein kinase Mer (Homo sapiens) (UniProt Q12866); details: at 1 µM
# T3 sequence (whole entry): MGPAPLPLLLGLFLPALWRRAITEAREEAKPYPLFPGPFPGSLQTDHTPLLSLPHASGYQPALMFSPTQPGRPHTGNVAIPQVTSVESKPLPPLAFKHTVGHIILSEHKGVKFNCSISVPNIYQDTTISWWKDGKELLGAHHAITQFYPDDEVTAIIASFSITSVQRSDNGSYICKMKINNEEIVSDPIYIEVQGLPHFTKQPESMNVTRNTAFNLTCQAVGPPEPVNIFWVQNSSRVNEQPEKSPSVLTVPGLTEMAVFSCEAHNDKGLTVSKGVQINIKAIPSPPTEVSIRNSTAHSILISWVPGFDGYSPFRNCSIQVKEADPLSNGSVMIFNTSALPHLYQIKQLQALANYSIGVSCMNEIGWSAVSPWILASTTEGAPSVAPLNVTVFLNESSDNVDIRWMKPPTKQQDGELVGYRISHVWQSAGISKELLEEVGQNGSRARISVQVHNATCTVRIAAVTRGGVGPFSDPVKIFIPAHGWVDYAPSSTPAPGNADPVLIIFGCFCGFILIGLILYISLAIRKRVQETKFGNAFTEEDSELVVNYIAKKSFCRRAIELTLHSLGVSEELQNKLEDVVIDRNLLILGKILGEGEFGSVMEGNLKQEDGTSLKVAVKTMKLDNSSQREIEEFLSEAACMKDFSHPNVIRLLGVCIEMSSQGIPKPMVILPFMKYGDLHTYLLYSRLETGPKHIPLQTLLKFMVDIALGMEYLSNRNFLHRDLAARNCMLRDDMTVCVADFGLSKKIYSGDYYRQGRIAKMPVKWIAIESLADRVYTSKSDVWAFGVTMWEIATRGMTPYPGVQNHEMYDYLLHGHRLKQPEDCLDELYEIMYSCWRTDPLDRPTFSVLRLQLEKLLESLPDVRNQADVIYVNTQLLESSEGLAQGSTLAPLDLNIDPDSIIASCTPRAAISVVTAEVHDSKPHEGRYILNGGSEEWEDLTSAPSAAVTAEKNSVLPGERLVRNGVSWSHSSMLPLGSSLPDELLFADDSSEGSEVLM
# [9] = target: T3, Tyrosine-protein kinase Mer (Homo sapiens); details: at 10 µM
# [10] = target: MAP kinase-interacting serine/threonine-protein kinase 2 (Homo sapiens) (UniProt Q9HBH9); details: at 1 µM
# Chain of MAP kinase-interacting serine/threonine-protein kinase 2 (Homo sapiens) (Q9HBH9 whole entry, looked up): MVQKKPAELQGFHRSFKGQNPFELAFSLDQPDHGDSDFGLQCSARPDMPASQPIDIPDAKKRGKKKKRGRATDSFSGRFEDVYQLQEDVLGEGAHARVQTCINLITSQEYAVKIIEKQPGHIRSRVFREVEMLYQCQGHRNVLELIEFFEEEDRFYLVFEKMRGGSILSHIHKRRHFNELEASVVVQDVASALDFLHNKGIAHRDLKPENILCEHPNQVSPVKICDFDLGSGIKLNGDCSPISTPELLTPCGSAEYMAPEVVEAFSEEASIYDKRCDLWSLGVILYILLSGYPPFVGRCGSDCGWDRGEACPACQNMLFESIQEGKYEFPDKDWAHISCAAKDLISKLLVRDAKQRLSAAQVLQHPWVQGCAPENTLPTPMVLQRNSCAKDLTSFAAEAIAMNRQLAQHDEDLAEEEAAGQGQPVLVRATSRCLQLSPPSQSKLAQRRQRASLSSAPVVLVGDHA
# [11] = target: MAP kinase-interacting serine/threonine-protein kinase 2 (Homo sapiens) (UniProt Q9HBH9); details: at 10 µM
# [12] = target: T4, Muscle, skeletal receptor tyrosine-protein kinase (Homo sapiens) (UniProt O15146); details: at 1 µM
# T4 sequence (whole entry): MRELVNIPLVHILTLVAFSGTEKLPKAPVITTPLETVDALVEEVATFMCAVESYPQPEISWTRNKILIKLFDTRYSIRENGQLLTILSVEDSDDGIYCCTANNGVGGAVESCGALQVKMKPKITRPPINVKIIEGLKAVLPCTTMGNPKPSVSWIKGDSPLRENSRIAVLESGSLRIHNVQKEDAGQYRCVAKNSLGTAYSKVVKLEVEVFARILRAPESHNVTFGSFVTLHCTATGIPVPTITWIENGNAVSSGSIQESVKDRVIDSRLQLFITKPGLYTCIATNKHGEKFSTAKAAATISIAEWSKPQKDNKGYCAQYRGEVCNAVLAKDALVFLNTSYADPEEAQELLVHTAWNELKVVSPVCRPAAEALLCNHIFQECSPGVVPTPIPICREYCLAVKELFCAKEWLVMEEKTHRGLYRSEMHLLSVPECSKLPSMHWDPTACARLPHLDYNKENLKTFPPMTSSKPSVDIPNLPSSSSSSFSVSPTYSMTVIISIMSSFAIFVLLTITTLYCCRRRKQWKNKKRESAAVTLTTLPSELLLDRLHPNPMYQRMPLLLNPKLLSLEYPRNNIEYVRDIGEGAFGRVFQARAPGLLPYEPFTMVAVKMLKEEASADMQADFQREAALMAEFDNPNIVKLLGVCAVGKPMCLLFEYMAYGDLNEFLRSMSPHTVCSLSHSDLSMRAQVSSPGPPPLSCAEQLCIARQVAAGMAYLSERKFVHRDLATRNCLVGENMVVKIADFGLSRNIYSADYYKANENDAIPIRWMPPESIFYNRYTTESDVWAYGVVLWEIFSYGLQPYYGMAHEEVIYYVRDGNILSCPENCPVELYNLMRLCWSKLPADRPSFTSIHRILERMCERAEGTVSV
# [13] = target: T4, Muscle, skeletal receptor tyrosine-protein kinase (Homo sapiens); details: at 10 µM
# [14] = target: T5, Serine/threonine-protein kinase Nek3 (Homo sapiens) (UniProt P51956); details: at 1 µM
# T5 sequence (whole entry): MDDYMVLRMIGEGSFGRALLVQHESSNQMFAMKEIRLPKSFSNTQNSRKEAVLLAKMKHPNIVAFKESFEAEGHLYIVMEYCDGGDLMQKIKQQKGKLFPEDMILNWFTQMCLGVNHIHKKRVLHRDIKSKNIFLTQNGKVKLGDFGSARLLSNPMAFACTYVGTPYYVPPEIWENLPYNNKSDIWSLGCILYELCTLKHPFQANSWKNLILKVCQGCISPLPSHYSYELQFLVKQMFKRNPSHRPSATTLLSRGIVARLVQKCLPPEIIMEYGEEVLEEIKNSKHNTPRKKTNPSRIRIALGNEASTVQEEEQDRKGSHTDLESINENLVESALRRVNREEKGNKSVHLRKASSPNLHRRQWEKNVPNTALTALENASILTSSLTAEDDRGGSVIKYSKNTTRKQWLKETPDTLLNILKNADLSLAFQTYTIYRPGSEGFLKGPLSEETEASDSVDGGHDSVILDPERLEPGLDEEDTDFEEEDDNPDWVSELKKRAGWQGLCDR
# [15] = target: T5, Serine/threonine-protein kinase Nek3 (Homo sapiens); details: at 10 µM
# [16] = target: Serine/threonine-protein kinase tousled-like 2 (Homo sapiens) (UniProt Q86UE8); details: at 1 µM
# Chain of Serine/threonine-protein kinase tousled-like 2 (Homo sapiens) (Q86UE8 whole entry, looked up): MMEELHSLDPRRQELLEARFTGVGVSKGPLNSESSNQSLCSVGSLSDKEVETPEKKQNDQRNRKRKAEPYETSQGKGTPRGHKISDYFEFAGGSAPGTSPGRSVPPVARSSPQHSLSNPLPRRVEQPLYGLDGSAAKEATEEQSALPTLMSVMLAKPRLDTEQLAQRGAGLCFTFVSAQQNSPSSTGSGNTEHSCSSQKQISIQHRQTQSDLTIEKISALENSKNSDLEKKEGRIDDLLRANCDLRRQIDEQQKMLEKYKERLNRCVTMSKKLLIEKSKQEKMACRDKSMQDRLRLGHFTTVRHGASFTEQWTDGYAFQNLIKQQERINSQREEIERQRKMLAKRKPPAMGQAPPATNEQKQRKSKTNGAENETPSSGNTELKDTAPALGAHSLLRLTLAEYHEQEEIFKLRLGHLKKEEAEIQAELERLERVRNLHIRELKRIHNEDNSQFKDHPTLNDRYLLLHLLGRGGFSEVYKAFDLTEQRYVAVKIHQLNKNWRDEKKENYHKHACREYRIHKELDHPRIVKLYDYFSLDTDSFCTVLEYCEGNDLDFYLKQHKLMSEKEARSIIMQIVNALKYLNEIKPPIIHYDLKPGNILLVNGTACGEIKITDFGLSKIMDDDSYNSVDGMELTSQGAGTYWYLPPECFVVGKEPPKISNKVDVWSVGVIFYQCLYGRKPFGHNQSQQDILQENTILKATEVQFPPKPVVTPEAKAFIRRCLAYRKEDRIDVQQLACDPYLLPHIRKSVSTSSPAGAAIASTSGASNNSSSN
# [17] = target: Serine/threonine-protein kinase tousled-like 2 (Homo sapiens) (UniProt Q86UE8); details: at 10 µM
# [18] = target: T6, Serine/threonine-protein kinase Nek2 (Homo sapiens) (UniProt P51955); details: at 1 µM
# T6 sequence (whole entry): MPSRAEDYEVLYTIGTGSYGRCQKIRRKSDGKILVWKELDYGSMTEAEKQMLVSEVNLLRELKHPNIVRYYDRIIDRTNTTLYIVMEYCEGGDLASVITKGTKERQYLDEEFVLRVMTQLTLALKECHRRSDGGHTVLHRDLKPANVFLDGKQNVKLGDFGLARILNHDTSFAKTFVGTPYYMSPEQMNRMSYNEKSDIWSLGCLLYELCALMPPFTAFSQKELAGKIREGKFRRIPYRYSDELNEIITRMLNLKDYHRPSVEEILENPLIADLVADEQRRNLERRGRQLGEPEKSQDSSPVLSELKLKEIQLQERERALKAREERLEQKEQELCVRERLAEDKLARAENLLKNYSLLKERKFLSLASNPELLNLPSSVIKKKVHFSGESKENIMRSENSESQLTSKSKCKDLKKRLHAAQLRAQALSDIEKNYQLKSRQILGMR
# [19] = target: T1, Serine/threonine-protein kinase 3 (Homo sapiens); details: at 10 µM
# [20] = target: T6, Serine/threonine-protein kinase Nek2 (Homo sapiens); details: at 10 µM
SMILES,residual activity [1] [%],residual activity [2] [%],residual activity [3] [%],residual activity [4] [%],residual activity [5] [%],residual activity [6] [%],residual activity [7] [%],residual activity [8] [%],residual activity [9] [%],residual activity [10] [%],residual activity [11] [%],residual activity [12] [%],residual activity [13] [%],residual activity [14] [%],residual activity [15] [%],residual activity [16] [%],residual activity [17] [%],residual activity [18] [%],residual activity [19] [%],residual activity [20] [%]
Fc1ccc(-c2nc3n(c2-c2ccncc2)CCS3)cc1,99,99,89,130,100,77,83,–,–,–,–,–,–,–,–,–,–,–,–,–
c1ccc(-c2cnc(Nc3ccc(OCCN4CCCC4)cc3)s2)cc1,109,67,80,78,44,81,76,81,17,21,7,4,0,115,76,105,81,–,–,–
Oc1cccc(-c2nc(N3CCOCC3)c3oc4ncccc4c3n2)c1,–,75,74,121,133,98,98,–,93,–,–,–,–,117,69,–,95,–,–,–
O=c1cc(N2CCOCC2)oc2c(-c3ccccc3)cccc12,–,59,55,–,–,–,–,–,–,–,–,–,–,–,–,–,–,81,–,–
O=C1C(Cl)=C(N2C(=O)CCC2=O)C(=O)c2ccccc21,–,78,79,–,95,41,33,90,92,102,94,76,84,74,87,94,95,93,83,89
O=C1Nc2ccccc2/C1=C\c1c(Cl)[nH]c2ccccc12,–,83,67,121,40,64,29,77,21,–,70,78,70,82,–,–,76,–,–,77
CC(C)(C)n1nc(Cc2cccc3ccccc23)c2c(N)ncnc21,91,–,32,128,73,91,82,–,–,113,98,121,76,108,105,104,97,78,29,97
O=S(=O)(NCCNC/C=C/c1ccc(Br)cc1)c1cccc2cnccc12,–,78,52,–,–,69,69,–,25,–,–,81,76,–,–,–,–,–,–,–
O=c1cc(N2CCOCC2)oc2c1ccc1ccccc12,–,70,82,–,133,98,75,105,83,100,93,100,87,–,79,101,92,79,–,84
